Measured values as given in PubChem BioAssay (NCI).
About 83,000 compounds went through this panel and 20% of them were active in at least one assay; those are over-represented in the sample as a whole.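 How to read the values: 0–100, growth inhibition (40 = 60% inhibited); 0, no net growth; -100 to 0, cell death (-40 = 40% of starting cells died; -100 = all dead).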 Calls of active or inactive are those of the source. The calls were made as follows: active = growth percent below 10; inactive = the rest.

Key:
Experiment in all cases: NCI-60 one-dose screen, 48 h (100 = growth as untreated, 0 = no growth, -100 = all killed)
Conditions in all cases: 10 µM unless noted
K-562 leukemia = system: K-562 leukemia
MALME-3M melanoma = system: MALME-3M melanoma
MDA-MB-231 breast = system: MDA-MB-231 breast
RXF 393 renal = system: RXF 393 renal
SF-268 CNS = system: SF-268 CNS
SF-295 CNS = system: SF-295 CNS
SF-539 CNS = system: SF-539 CNS
UACC-257 melanoma = system: UACC-257 melanoma
M14 melanoma = system: M14 melanoma
HCT-15 colon = system: HCT-15 colon

Measured: growth

CN(C)c1cccc2c(S(=O)(=O)N[C@H]3CC[C@H]4[C@@H]5CCc6cc(O)ccc6[C@H]5CC[C@]34C)cccc12
active: K-562 leukemia 2.22%
inactive: MALME-3M melanoma 29.6% | MDA-MB-231 breast 35% | RXF 393 renal 11.2% | SF-268 CNS 40.6% | SF-295 CNS 44.9% | SF-539 CNS 44.7% | UACC-257 melanoma 52.8% | M14 melanoma 31.3% | HCT-15 colon 18%

C[N+]1(CCc2ccccc2)CCC(CCC2CC[N+](C)(CCc3ccccc3)CC2)CC1 (stereo not given)
inactive: K-562 leukemia 129% | MALME-3M melanoma 118% | MDA-MB-231 breast 101% | RXF 393 renal 105% | SF-268 CNS 102% | SF-295 CNS 97.1% | SF-539 CNS 106% | UACC-257 melanoma 110% | M14 melanoma 103% | HCT-15 colon 104%

CCOC(=O)c1c(NC(=O)C2CCCCC2C(=O)O)sc2c1CCCC2 (stereo not given)
inactive: K-562 leukemia 102% | MALME-3M melanoma 109% | MDA-MB-231 breast 105% | RXF 393 renal 114% | SF-268 CNS 105% | SF-295 CNS 96.3% | SF-539 CNS 102% | UACC-257 melanoma 92.1% | M14 melanoma 106% | HCT-15 colon 106%

O=C(Nc1ccc(Cl)cc1)Nc1ccc(Oc2nncc3ccccc23)cc1
inactive: SF-268 CNS 12.6% | SF-295 CNS 40.7% | UACC-257 melanoma 34.4%
active: K-562 leukemia 5.58% | MALME-3M melanoma 0.777% | MDA-MB-231 breast -25.2% | RXF 393 renal -91.2% | SF-539 CNS -76.5% | M14 melanoma 7.3% | HCT-15 colon 2.76%

CC12CCC3C(CCC4CC(=O)/C(=C\O)CC43C)C1CCC(=O)O2 (stereo not given)
inactive: K-562 leukemia 104% | MALME-3M melanoma 124% | MDA-MB-231 breast 111% | RXF 393 renal 141% | SF-268 CNS 108% | SF-295 CNS 109% | SF-539 CNS 111% | UACC-257 melanoma 115% | M14 melanoma 95.2% | HCT-15 colon 121%

N#Cc1ccc(NC(=O)Nc2ccc(Oc3ccc(NC(=O)Nc4ccc(C#N)cc4)cc3)cc2)cc1
active: K-562 leukemia 0.451%
inactive: MALME-3M melanoma 54.4% | MDA-MB-231 breast 53.5% | RXF 393 renal 83.2% | SF-268 CNS 42.1% | SF-295 CNS 23.7% | SF-539 CNS 71% | UACC-257 melanoma 37% | M14 melanoma 26.2% | HCT-15 colon 32.1%

O=C1/C(=C/c2ccc([N+](=O)[O-])s2)Oc2ccc(Br)cc21
active: K-562 leukemia -5.87% | MALME-3M melanoma -59.7% | MDA-MB-231 breast -64% | RXF 393 renal -59.9% | SF-268 CNS -52.1% | SF-295 CNS -31.3% | SF-539 CNS -73.7% | UACC-257 melanoma -39.2% | M14 melanoma -54.1% | HCT-15 colon -3.34%

Cc1cc2c(cc1[N+](=O)[O-])NC(CNC(C)C)CC2 (stereo not given)
inactive: K-562 leukemia 96.5% | MALME-3M melanoma 117% | MDA-MB-231 breast 107% | RXF 393 renal 117% | SF-268 CNS 95.1% | SF-295 CNS 102% | SF-539 CNS 103% | UACC-257 melanoma 106% | M14 melanoma 92% | HCT-15 colon 102%

O=C(c1nn(-c2ccc(Cl)cc2)cc1O)n1nc(C(F)(F)F)cc1-c1ccccc1
active: SF-295 CNS -0.429%
inactive: K-562 leukemia 18.6% | MALME-3M melanoma 107% | MDA-MB-231 breast 54.6% | RXF 393 renal 55.1% | SF-268 CNS 42.3% | SF-539 CNS 45.6% | UACC-257 melanoma 53.3% | M14 melanoma 43.4% | HCT-15 colon 30.2%

Nc1ccc(C2=Nc3cccc4cccc(c34)S2)cc1
inactive: K-562 leukemia 88.3% | MALME-3M melanoma 94.5% | MDA-MB-231 breast 60% | RXF 393 renal 107% | SF-268 CNS 88.9% | SF-295 CNS 73% | SF-539 CNS 102% | UACC-257 melanoma 84.3% | M14 melanoma 83.9% | HCT-15 colon 54.5%

O=C(O)c1ccc(NC(=O)c2cccc(Nc3ccnc(C(F)(F)F)c3)c2)cc1
inactive: K-562 leukemia 105% | MALME-3M melanoma 93.5% | MDA-MB-231 breast 110% | RXF 393 renal 103% | SF-268 CNS 104% | SF-295 CNS 88.8% | SF-539 CNS 106% | UACC-257 melanoma 98.7% | M14 melanoma 95.6% | HCT-15 colon 96.5%

CN(C)c1ccc2[nH]c3c(C(N)=O)cc(=O)c(=O)c=3oc2c1
inactive: MALME-3M melanoma 87.7% | MDA-MB-231 breast 62.6% | RXF 393 renal 52.1% | SF-268 CNS 79.8% | SF-295 CNS 78.9% | UACC-257 melanoma 91% | M14 melanoma 61.5% | HCT-15 colon 24.8%
active: K-562 leukemia 7.27% | SF-539 CNS 7.15%

CC(=O)c1cc(C(=O)c2ccc3c(c2)Sc2ccccc2N3)c2c(C)cc(C)cn12
active: K-562 leukemia 4.47% | MDA-MB-231 breast -13.5% | SF-295 CNS -1.02% | SF-539 CNS -2.53% | M14 melanoma 9.62%
inactive: MALME-3M melanoma 69.6% | RXF 393 renal 34.3% | SF-268 CNS 11.9% | UACC-257 melanoma 26.9% | HCT-15 colon 15%

COc1ccc(-c2nn(-c3ccccc3)cc2/C=C2\SC(=S)N(CCc3ccc(O)cc3)C2=O)cc1
inactive: K-562 leukemia 66% | MALME-3M melanoma 85.1% | MDA-MB-231 breast 75.4% | RXF 393 renal 92.5% | SF-268 CNS 81.4% | SF-295 CNS 80.2% | SF-539 CNS 87.2% | UACC-257 melanoma 93.7% | M14 melanoma 91.3% | HCT-15 colon 77.7%
